Screening data: PubChem BioAssay, several laboratories
This is a sample that favours compounds with a hit; in the whole collection about 2.2% have one here.
PTPN22 act = activators of human LYP (PTPN22) phosphatase. AID 697. recombinant LYP, DiFMUP fluorescence; 0 = plate median, 100 = signal doubled. activation, % at 2 µM. 0.11% of 96,000 active;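 active means activation at 2 µM above a set limit, the mean plus 5 SD, cut at about 37% in these data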
Target sequence (Q9Y2R2 whole entry, looked up): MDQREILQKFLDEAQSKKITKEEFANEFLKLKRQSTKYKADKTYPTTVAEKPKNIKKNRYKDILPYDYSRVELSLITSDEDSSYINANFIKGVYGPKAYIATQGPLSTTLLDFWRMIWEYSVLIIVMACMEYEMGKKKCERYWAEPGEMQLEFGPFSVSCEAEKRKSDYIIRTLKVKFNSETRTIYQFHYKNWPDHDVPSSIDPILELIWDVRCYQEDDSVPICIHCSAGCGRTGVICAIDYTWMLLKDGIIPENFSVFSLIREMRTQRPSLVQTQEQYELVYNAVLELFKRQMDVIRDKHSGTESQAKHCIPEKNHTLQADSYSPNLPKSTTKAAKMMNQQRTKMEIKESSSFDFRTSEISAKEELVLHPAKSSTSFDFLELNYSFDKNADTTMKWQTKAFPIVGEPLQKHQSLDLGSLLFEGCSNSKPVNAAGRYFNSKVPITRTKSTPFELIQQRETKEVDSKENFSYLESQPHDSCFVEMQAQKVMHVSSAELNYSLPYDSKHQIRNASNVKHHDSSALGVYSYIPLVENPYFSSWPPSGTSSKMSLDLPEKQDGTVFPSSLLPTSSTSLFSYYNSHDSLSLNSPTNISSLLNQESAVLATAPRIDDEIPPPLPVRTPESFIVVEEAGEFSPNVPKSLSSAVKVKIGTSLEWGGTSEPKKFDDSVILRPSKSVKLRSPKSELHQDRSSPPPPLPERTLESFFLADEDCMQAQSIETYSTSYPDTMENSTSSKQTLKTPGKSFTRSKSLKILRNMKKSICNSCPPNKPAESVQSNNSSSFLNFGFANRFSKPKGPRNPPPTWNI
MRP-1 activ = activates MRP-1 | AID 799 | 0.61% of 140,000 active | viability increase, % at 10 µM | H69AR cells + doxorubicin, viability rescue, CellTiter-Glo;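 active means viability gain under doxorubicin at or above a set limit, the compound median plus 3 SD, cut at about 4.7% in these data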;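 further: MRP-1 overexpressing cells given doxorubicin 25 µM after compound pretreatment; 18-22 h compound pretreatment then 72 h with doxorubicin before readout; 0% = doxorubicin-only wells and 100% = vehicle-treated cells without doxorubicin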
FAK inh = FAK (human) kinase inhibition; biochemical FAK kinase activity assay; 0.84% of 97,000 active; Q05397; inhibition, %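 (tested at 7 µM)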; in the data active means inhibition above about 19%;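 further: 0% = DMSO and 100% = reference compound high control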
MRP resist rev = compounds reversing MRP-mediated drug resistance; H69AR cells + 2 uM doxorubicin, CellTiter-Glo, 72 h; differential viability (reversal), % at 10 µM; AID 602; 0.04% of 85,000 active;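 active means viability drop by adding the cancer drug above about 55%, with treated viability meeting a 40% cutoff, limit read from the data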;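 further: viability without doxorubicin minus viability with 2 µM doxorubicin for each compound; larger differential means the compound sensitizes cells more to doxorubicin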
PLAP activator = human PLAP activation; P05187; purified PLAP enzyme, luminescent substrate read-out; hits give high values; 1.2% of 96,000 active; activation fold at 20 µM; in the data active means activation fold above about 2
PTPN22 inh 2 = blocks human PTPN22 phosphatase activity | recombinant LYP catalytic domain, DiFMUP fluorescence | inhibition, % at 2 µM | 0.21% of 96,000 active | AID 640;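 active means inhibition at 2 µM at or above a set limit, the screen mean plus 3 SD, cut at about 24% in these data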;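 further: 0% = DMSO with enzyme and 100% = enzyme fully blocked by orthovanadate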
* hit, by the source's call; . = no result shown.

SMILES	PTPN22 act	MRP-1 activ	FAK inh	MRP resist rev	PLAP activator	PTPN22 inh 2
Cn1c(N2CCCC2)nc2c1c(=O)n(Cc1ccc(Cl)cc1)c(=O)n2C	-11	0	5	9	1.2	10
O=C(NCc1ccccc1)c1n[nH]nc1-c1ccccc1O	.	2	.	-34	2.9*	.
N=C1N(/N=C/c2ccccc2)C(=Nc2ccccc2)C(=S)N1c1ccccc1	13	-8	0	1	.	-14
C=CCn1c(SCc2c(Cl)cccc2Cl)nnc1-c1cccnc1	18	-1	0	9	0.9	-15
O=C(NC1=NCCS1)C1Cc2ccccc2CN1C(=O)c1ccccc1 (stereo not given)	0	-1	-1	3	2.1*	-2
CC(=O)Nc1ccc(S(=O)(=O)N[C@@H](C)C(=O)OCc2ccc(Cl)cc2)cc1	.	0	.	.	.	.
CC(=O)c1ccc(NC(=O)C2Cc3ccccc3CN2C(=O)c2ccccc2)cc1 (stereo not given)	.	-2	.	.	.	.
O=C(Cc1ccc(Cl)cc1)Nc1ccc(N2CCN(C(=O)c3ccco3)CC2)c(Cl)c1	16	0	0	4	2.4*	-17
C=CCc1ccc(OCC(O)COc2ccc(CC=C)cc2OC)c(OC)c1	8	-2	3	-24	2*	-4
COc1ccc2c(COC(=O)c3n[nH]c4ccccc34)cc(=O)oc2c1	4	-1	-17	.	1.9	-2
O=c1nc(N2CCCCC2)nc(Nc2ccccc2)[nH]1	-6	-2	-1	10	2.3*	5
Cc1noc(C)c1CSc1nc2[nH]ncc2c(=O)n1-c1ccccc1	-6	-5	3	.	.	8
COc1ccc(S(=O)(=O)NCCc2nnc3ccc(SCC(=O)Nc4nc(C)cs4)nn23)cc1	.	-1	.	.	.	.
O=c1[nH]c2cc3c(cc2cc1CN(CC1CCCO1)S(=O)(=O)c1ccccc1)OCCO3 (stereo not given)	.	-2	.	9	0.9	.
CC1CCCCN1CC(=O)Nc1ccccc1Sc1ccccc1 (stereo not given)	.	-2	.	.	.	.
Cn1ccnc1C(O)c1cc(C(C)(C)C)c(O)c(C(C)(C)C)c1 (stereo not given)	-3	-4	-1	7	2.2*	4
O=C(CN1CCCC1=O)NC1C2CC3CC(C2)CC1C3 (stereo not given)	.	0	.	.	.	.
Cc1cc(NC(=O)CSc2nc(-c3ccccc3)c(C#N)c(=O)[nH]2)no1	1	9.1*	-7	4	1	-1
Cc1ccc(C(O)(C(=O)NNc2ccc3ccccc3n2)c2ccc(C)cc2)cc1	.	3	.	.	.	.
O=C(CNS(=O)(=O)c1ccccc1)NCC(=O)OCc1ccc(C(=O)c2ccccc2)cc1	.	0	.	.	.	.
COc1ccc(C2=C(SC)CC2=NC(C)(C)C)cc1	.	-3	.	.	.	.
CC12CCC(C(=O)N(CC(O)CN3CCCCC3)C1=O)C2(C)C (stereo not given)	1	1	-2	.	0.9	3
C=C(C)C(=O)NC1=NN(c2ccccc2)C(=O)C1	.	6.0*	.	.	.	.
S=C(Nc1ccccn1)c1ccccn1	-6	-3	1	0	2.4*	5
COc1ccc(NC(=O)Cc2coc3cc(C)c(C(C)C)cc23)cc1S(=O)(=O)N1CCOCC1	.	0	.	.	.	.
SMILES	PTPN22 act	MRP-1 activ	FAK inh	MRP resist rev	PLAP activator	PTPN22 inh 2
CSc1ncccc1C(=O)Nc1nc2ccc(Oc3ccccc3)cc2s1	.	4.8*	.	.	.	.
COC(=O)c1ccc(Nc2cc(C)nc3ncnn23)cc1	8	-1	-3	-1	2.2*	-10
CC(NC(=O)c1ccc(F)cc1)c1ccccc1 (stereo not given)	-5	-2	3	.	1	7
COCc1[nH][nH]c(=O)c1C=Nc1ccccc1	11	-2	0	7	2*	-9
O=C(CSc1ccc2nnc(CCNS(=O)(=O)c3ccccc3)n2n1)Nc1nc2ccccc2s1	.	-4	.	.	.	.
Cn1nc(-c2ccc(C(=O)Nc3cccc(Cl)c3)cc2)c2ccccc2c1=O	-16	0	0	-2	0.9	15
O=C1c2ccsc2SCCN1Cc1c(Cl)cccc1Cl	-5	7.0*	1	9	1.3	6
COc1ccc(OC)c(-c2cc(C(=O)Nc3c(C)nn(Cc4ccccc4Cl)c3C)no2)c1	-12	5.5*	0	3	0.9	10
O=C(N/N=C/c1ccco1)c1cc(-c2ccccc2)n[nH]1	7	-3	0	5	.	-8
COc1ccc(NC(=O)NCCCN2CCc3ccccc3C2)cc1	.	-3	.	-11	1.6	.
Cc1ccc(C(=O)COc2ccccc2-c2ccccc2)cc1C	.	5.0*	.	.	.	.
CC1(C)Cc2c(sc3ncn4nc(-c5ccco5)nc4c23)CO1	0	.	33*	-5	.	-1
